Data published in PubChem BioAssay (NCATS).
Inconclusive results are not listed. Activity calls are given as the source filed them. Calls come from the whole dose curve; as a rule, active = well fitted curve in the direction sought with a large enough effect; inconclusive = small, poorly fitted or top-dose-only effect, or another doubt; inactive = no such curve, though single readings can be large; an effect the other way counts as inactive or inconclusive.

How the values were obtained:
HACAT = assay: qHTS assay to identify novel small-molecules to repurpose for Merkel cell carcinoma treatment (AID 1296009); details: MCC and control cell lines, CellTiter-Glo viability, 72 h; at 44.8 µM (top of the series) unless noted; note: nearly all actives have a fitted effect of over 60% in size
Method in brief: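 Viability readout: ATP luminescence (CellTiter-Glo) after 72 hr drug exposure at 37 degree celsius. Dose-response format was 8 points for NPC and 11 points for MIPE; data normalized to in-plate controls.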

C33A = assay: Primary qHTS to identify gynecologic anti-cancer compounds using libraries of approved drugs and bioactive compounds (AID 1345084); details: Gynecologic cancer cell panel viability, ATPlite luminescence, 48 h; series mostly up to 57.5 µM; note: % is set by controls: 0 for no effect and ±100 for the full control effect; nearly all actives have a fitted effect of over 55% in size
Method in brief: (§1)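 Five-point cytotoxicity, 48 h drug exposure at 37 C, 5% CO2, on cells seeded 16 h beforehand. ATP content read by ATPlite luminescence.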

CAOV3 = assay: as above; details: Gynecologic cancer cell panel viability, ATPlite luminescence, 48 h; series mostly up to 57.5 µM
Method in brief: as §1

CASKI = assay: as above; details: Gynecologic cancer cell panel viability, ATPlite luminescence, 48 h; series mostly up to 57.5 µM
Method in brief: as §1

Es-2 = assay: as above; details: Gynecologic cancer cell panel viability, ATPlite luminescence, 48 h; series mostly up to 57.5 µM
Method in brief: as §1

HeLa = assay: as above; details: Gynecologic cancer cell panel viability, ATPlite luminescence, 48 h; series mostly up to 57.5 µM
Method in brief: as §1

Hek293T = assay: as above; details: Gynecologic cancer cell panel viability, ATPlite luminescence, 48 h, control line for the selectivity index; series mostly up to 57.5 µM
Method in brief: as §1

JEG-3 = assay: as above; details: Gynecologic cancer cell panel viability, ATPlite luminescence, 48 h; series mostly up to 57.5 µM
Method in brief: as §1

C[C@@H]1O[C@@H](O[C@H]2[C@H](O)[C@@H](O[C@@H]3O[C@H](CO)[C@H](O)[C@H](O)[C@H]3O)[C@H](O[C@H]3CC[C@@]4(C)C(CC[C@]5(C)C4CC=C4[C@@H]6CC(C)(C)CC[C@]6(C(=O)O[C@@H]6O[C@H](CO)[C@@H](O)[C@H](O)[C@H]6O)CC[C@]45C)C3(C)C)O[C@@H]2C(=O)O)[C@H](O)[C@H](O)[C@H]1O (some centres undefined)
inactive: outcome (HACAT) inactive [at 9.27 µM] | activity change, negative = cytotoxicity (C33A) 1.15% [at 11.6 µM] | activity change, negative = cytotoxicity (CAOV3) -1.94% [at 11.6 µM] | activity change, negative = cytotoxicity (CASKI) -5.82% [at 11.6 µM] | activity change, negative = cytotoxicity (Es-2) 2.19% [at 11.6 µM] | activity change, negative = cytotoxicity (HeLa) 1.11% [at 11.6 µM] | activity change, negative = cytotoxicity (Hek293T) -2.99% [at 11.6 µM] | activity change, negative = cytotoxicity (JEG-3) -3.24% [at 11.6 µM]

OC[C@@]1(O)CO[C@H](OC[C@H]2O[C@@H](OCCc3ccccc3)[C@H](O)[C@@H](O)[C@@H]2O)[C@@H]1O
inactive: outcome (HACAT) inactive [at 17.4 µM] | Potency (C33A) | Potency (CAOV3) | outcome (CASKI) | Potency (Es-2) | Potency (HeLa) | Potency (Hek293T) | Potency (JEG-3)

COc1cc(Nc2ccc([N+](=O)[O-])cc2C(=O)O)cc2ccccc12
inactive: outcome (HACAT) | Potency (C33A) | Potency (CAOV3) | outcome (CASKI) | Potency (Es-2) | Potency (HeLa) | Potency (Hek293T) | Potency (JEG-3)

CCC12CCCN3CCc4c(n(c5ccccc45)C(O)C1)C32 (centres undefined)
inactive: outcome (HACAT) | Potency (C33A) | Potency (CAOV3) | outcome (CASKI) | Potency (Es-2) | Potency (HeLa) | Potency (Hek293T) | Potency (JEG-3)

CC(=O)OC(C)C(C)(O)C(=O)O[C@@H]1CC[C@]2(C)CC(=O)C(=C(C)C)C[C@H]2[C@]1(C)OC(C)=O (some centres undefined)
inactive: outcome (HACAT) inactive [at 17.4 µM] | Potency (C33A) | Potency (CAOV3) | outcome (CASKI) | Potency (Es-2) | Potency (HeLa) | Potency (Hek293T) | Potency (JEG-3)

CC(=O)C1CCC(=O)N1Cc1ccccc1 (centres undefined)
inactive: outcome (HACAT) | Potency (C33A) | Potency (CAOV3) | outcome (CASKI) | Potency (Es-2) | Potency (HeLa) | Potency (Hek293T) | Potency (JEG-3)

COc1cc(O)cc(O[C@@H]2O[C@H](CO)[C@@H](O[C@@H]3OC[C@](O)(CO)[C@H]3O)[C@H](O)[C@H]2O)c1OC
inactive: outcome (HACAT) inactive [at 17.4 µM] | Potency (C33A) | Potency (CAOV3) | outcome (CASKI) | Potency (Es-2) | Potency (HeLa) | Potency (Hek293T) | Potency (JEG-3)

COC(=O)C1=CO[C@@H](O[C@@H]2O[C@H](CO)[C@@H](O)[C@H](O)[C@H]2O)[C@@H]2C(CO)=CC[C@H]12
inactive: outcome (HACAT) | Potency (C33A) | Potency (CAOV3) | outcome (CASKI) | Potency (Es-2) | Potency (HeLa) | Potency (Hek293T) | Potency (JEG-3)

O=C(OCC(O)CO[C@@H]1O[C@H](C(=O)O)[C@@H](O)[C@H](O)[C@H]1O)c1ccccc1 (some centres undefined)
inactive: outcome (HACAT) | Potency (C33A) | Potency (CAOV3) | outcome (CASKI) | Potency (Es-2) | Potency (HeLa) | Potency (Hek293T) | Potency (JEG-3)

COC(=O)[C@H](Cc1cccc(C(=N)N)c1)[C@@H](C)NC(=O)c1ccc(-c2cc[n+]([O-])cc2)cc1
inactive: outcome (HACAT) | Potency (C33A) | Potency (CAOV3) | outcome (CASKI) | Potency (Es-2) | Potency (HeLa) | Potency (Hek293T) | Potency (JEG-3)

OC[C@H]1O[C@@H](OCCc2ccccc2)[C@H](O)[C@@H](O)[C@@H]1O
inactive: outcome (HACAT) | Potency (C33A) | Potency (CAOV3) | outcome (CASKI) | Potency (Es-2) | Potency (HeLa) | Potency (Hek293T) | Potency (JEG-3)

C=CC(C)(O)CC/C=C(\C)COC1O[C@H](CO)[C@@H](O)[C@H](O)[C@H]1O (some centres undefined)
inactive: outcome (HACAT) | Potency (C33A) | Potency (CAOV3) | outcome (CASKI) | Potency (Es-2) | Potency (HeLa) | Potency (Hek293T) | Potency (JEG-3)

NC(=O)c1ccc(F)c2c1C[C@@H](N(C1CCC1)C1CCC1)CO2
inactive: outcome (HACAT) | Potency (C33A) | Potency (CAOV3) | outcome (CASKI) | Potency (Es-2) | Potency (HeLa) | Potency (Hek293T) | Potency (JEG-3)

COC(=O)C1=CO[C@@H](O[C@@H]2O[C@H](CO)[C@@H](O)[C@H](O)[C@H]2O)[C@@H]2[C@@H](C(=O)O)CC[C@H]12
inactive: outcome (HACAT) inactive [at 17.4 µM] | Potency (C33A) | Potency (CAOV3) | outcome (CASKI) | Potency (Es-2) | Potency (HeLa) | Potency (Hek293T) | Potency (JEG-3)

CC[C@@H](C)[C@H](N)C(=O)N1Cc2ccccc2C1
inactive: outcome (HACAT) | Potency (C33A) | Potency (CAOV3) | outcome (CASKI) | Potency (Es-2) | Potency (HeLa) | Potency (Hek293T) | Potency (JEG-3)

C=C1CC[C@@H]2[C@](C)(CO)[C@H](O[C@@H]3O[C@H](CO)[C@@H](O)[C@H](O)[C@H]3O)CC[C@@]2(C)[C@@H]1C/C=C1/C(=O)OC[C@H]1O
inactive: outcome (HACAT) inactive [at 17.4 µM] | Potency (C33A) | Potency (CAOV3) | outcome (CASKI) | Potency (Es-2) | Potency (HeLa) | Potency (Hek293T) | Potency (JEG-3)

C=C1C2(C)CC3C4(C)OC(C5OC56C4=CC(=O)OC6(C)C)C3(C)C13C(=O)OC(C)C3(O)C2=O (centres undefined)
inactive: outcome (HACAT) inactive [at 17.4 µM] | Potency (C33A) | Potency (CAOV3) | outcome (CASKI) | Potency (Es-2) | Potency (HeLa) | Potency (Hek293T) | Potency (JEG-3)

NC[C@H]1CCC[C@@H](CNC(=O)[C@@H](Cc2c[nH]c3ccccc23)NC(=O)N2CCC3(C=Cc4ccccc43)CC2)C1
inactive: outcome (HACAT) | Potency (C33A) | Potency (CAOV3) | outcome (CASKI) | Potency (Es-2) | Potency (HeLa) | Potency (Hek293T) | Potency (JEG-3)

CC1CCC2(C)CCC3(C)C(=CCC4C5(C)CCC(O)C(C)(C(=O)O)C5CCC43C)C2C1C (centres undefined)
inactive: outcome (HACAT) inactive [at 17.4 µM] | Potency (C33A) | Potency (CAOV3) | outcome (CASKI) | Potency (Es-2) | Potency (HeLa) | Potency (Hek293T) | Potency (JEG-3)

C[C@@H]1O[C@@H](OC2C(CO)OC(OCC3OC(OC(=O)[C@]45CCC(C)(C)CC4C4=CCC6[C@@]7(C)CC[C@@H](O)[C@](C)(C(=O)O)C7CC[C@@]6(C)[C@]4(C)CC5)C(O)C(O)C3O)C(O)C2O)[C@H](O)[C@H](O)[C@H]1O (some centres undefined)
inactive: outcome (HACAT) inactive [at 9.27 µM] | activity change, negative = cytotoxicity (C33A) 1.71% [at 11.6 µM] | activity change, negative = cytotoxicity (CAOV3) 16.7% [at 11.6 µM] | activity change, negative = cytotoxicity (CASKI) -0.233% [at 11.6 µM] | activity change, negative = cytotoxicity (Es-2) -9.93% [at 11.6 µM] | activity change, negative = cytotoxicity (HeLa) 4.67% [at 11.6 µM] | activity change, negative = cytotoxicity (Hek293T) 5.6% [at 11.6 µM] | activity change, negative = cytotoxicity (JEG-3) 7.96% [at 11.6 µM]

Cc1ccc(COC(=O)N2CC[C@@H](CNc3ncccn3)[C@@H](F)C2)cc1
inactive: outcome (HACAT) | Potency (C33A) | Potency (CAOV3) | outcome (CASKI) | Potency (Es-2) | Potency (HeLa) | Potency (Hek293T) | Potency (JEG-3)

COc1c(C)c(OCC(O)C(C)(C)O)cc2c1CNC2=O (centres undefined)
inactive: outcome (HACAT) | Potency (C33A) | Potency (CAOV3) | outcome (CASKI) | Potency (Es-2) | Potency (HeLa) | Potency (Hek293T) | Potency (JEG-3)

O=C(/C=C/c1ccccc1)O[C@@H]1[C@@H](CO)O[C@@](CO)(O[C@H]2O[C@H](CO)[C@@H](O)[C@H](O)[C@H]2O)[C@H]1O
inactive: outcome (HACAT) inactive [at 17.4 µM] | Potency (C33A) | Potency (CAOV3) | outcome (CASKI) | Potency (Es-2) | Potency (HeLa) | Potency (Hek293T) | Potency (JEG-3)

COc1cc(C(=O)OC[C@@]2(O)CO[C@@H](O[C@H]3[C@H](Oc4ccc(O)cc4)O[C@H](CO)[C@@H](O)[C@@H]3O)[C@@H]2O)cc(OC)c1O
inactive: outcome (HACAT) inactive [at 17.4 µM] | Potency (C33A) | Potency (CAOV3) | outcome (CASKI) | Potency (Es-2) | Potency (HeLa) | Potency (Hek293T) | Potency (JEG-3)

OCC1=C[C@@H](O)[C@@H]2C=CO[C@@H](O[C@@H]3O[C@H](CO)[C@@H](O)[C@H](O)[C@H]3O)[C@H]12
inactive: outcome (HACAT) | Potency (C33A) | Potency (CAOV3) | outcome (CASKI) | Potency (Es-2) | Potency (HeLa) | Potency (Hek293T) | Potency (JEG-3)

C=C(C)C1CCC2(C(=O)OC3OC(COC4OC(CO)C(O)C(O)C4O)C(OC4OC(C)C(O)C(O)C4O)C(O)C3O)CCC3(C(=O)O)C(CCC4C5(C)CCC(=O)C(C)(C)C5CCC43C)C12 (centres undefined)
inactive: outcome (HACAT) inactive [at 9.27 µM] | activity change, negative = cytotoxicity (C33A) 2.12% [at 11.6 µM] | activity change, negative = cytotoxicity (CAOV3) 1.66% [at 11.6 µM] | activity change, negative = cytotoxicity (CASKI) -3.34% [at 11.6 µM] | activity change, negative = cytotoxicity (Es-2) -14% [at 11.6 µM] | activity change, negative = cytotoxicity (HeLa) 1.62% [at 11.6 µM] | activity change, negative = cytotoxicity (Hek293T) 0.77% [at 11.6 µM] | activity change, negative = cytotoxicity (JEG-3) -1.16% [at 11.6 µM]

CCC(C)/C=C(C)/C=C/C1=CC2=C(Cl)C(=O)C(C)(OC(C)=O)C(=O)C2=CN1C(CC(=O)O)C(=O)O (centres undefined)
inactive: outcome (HACAT) inactive [at 17.4 µM] | Potency (C33A) | Potency (CAOV3) | outcome (CASKI) | Potency (Es-2) | Potency (HeLa) | Potency (Hek293T) | Potency (JEG-3)

COCC1OC(n2cnc3c(=O)[nH]cnc32)C(O)C1O (centres undefined)
inactive: outcome (HACAT) | Potency (C33A) | Potency (CAOV3) | outcome (CASKI) | Potency (Es-2) | Potency (HeLa) | Potency (Hek293T) | Potency (JEG-3)
